Hit rate of the full screen: of about 220,000 compounds, about 5,700 (2.6%) were called active. Not shown: some 18% with an inconclusive outcome. Shown is part of a subset that was picked to be rich in actives. Values without a mark were called inactive. The call rests on the fitted dose curve; in most records, active means well fitted inhibition curve with a large enough effect; inconclusive means small, poorly fitted or top-dose-only effect; inactive means no such curve, though single readings can be large or run the other way.
These compounds were tested against Lysine-specific demethylase 5B (Homo sapiens) (UniProt Q9UGL1) (assay: Primary screen for KDM5B Histone Demethylases FDH-coupled qHTS). Details: FDH-coupled NADH fluorescence (FDH is formaldehyde dehydrogenase); series mostly up to 57.7 µM; activity change, negative = inhibition: at the top concentration.
Text: Assay Submitter (PI): Qin Yan, Ph.D. (Yale University) and Xiaodong Cheng, Ph.D. (MD Anderson) This project was funded as part of the NCI NEXT Program and Chemical Biology Consortium (CBC) The histone demethylases, KDM5A and KDM5B catalyze the demethylation of lysine 4 on histone H3 (H3K4me3/2). They are overexpressed in a variety of cancers and have been implicated in cancer cell growth, metastasis, drug resistance, and tumor growth. KDM5A is amplified and overexpressed in breast and gastric cancer; and is translocated in leukemia. While KDM5B is highly expressed in human mammary tumors and breast cancer cell lines, but not in normal adult breast tissue. Moreover, knockdown of KDM5B leads to upregulation of tumor suppressor genes, including BRCA1. The goal of this project is to employ qHTS to identify selective small molecule inhibitors of KDM5A/B demethylase activity to better understand the role of KDM5 in cancer and to develop novel therapies. We employed an FDH-coupled assay previously reported by Sakurai et al. to monitor in vitro KDM5 demethylase activity. Compounds showing dose response inhibition are re-acquired, validated, and tested for non-specific interference with the formaldehyde dehydrogenase (FDH) counterscreen. True inhibitors are validated using an AlphaLisa secondary screen, which employs an H3K4(me2-1)-specific antibody to monitor demethylation of a biotin-tagged H3K4(me3) peptide substrate. Inhibitors are profiled against KDM4A and KDM6A AlphaLisa counterscreens to determine level of demethylase specificity; and against the TruHits counterscreen to eliminate non-specific inhibitory activity on the AlphaLISA detection method. Selective inhibitors identified from the primary and secondary screening are tested in cells using immunofluorescence to monitor global H3K4 tri-methylation as a measure of KDM5A/B inhibition. Early Translation Branch (ETB) National Center for Advancing Translational Sciences (NCATS), Rockville, MD National Institute of Health (NIH), Bethesda, Maryland [1] Sakurai, M et al. A miniaturized screen for inhibitors of Jumonji histone demethylases. Mol Biosyst. 2010 Feb;6(2):357-64. doi: 10.1039/b912993f. Epub 2009 Oct 8.
Materials: 1536-well Black, solid bottom, medium binding assay plate is purchased from Greiner Bio-one. The enzymes (KDM5B) and substrate (H3K4me3/2) are provided by the principal investigators. The buffer for this assay is composed of 50mM HEPES at pH 7.5 with 0.01% Tween-20. FDH coupled Demethylase qHTS protocol: Three microliter enzyme mix (buffer + 200nM KDM5BDeltaAP final concentration) is dispensed into the assay plate using the BioRAPTR Flying Reagent Dispenser (FRD; […]). Compound (at various final concentration) and control solution is pin transferred to the assay plate using the Kalypsys 1536-pin tool apparatus. The assay plate is incubated for 10 min at room temperature followed by addition of 1uL substrate mix (buffer + 100uM ascorbic acid, 50uM ferrous ammonium sulfate, 12.5uM H3K4Me3, 25uM a-ketoglutarate, 0.25 mM NAD+, 0.25 U/mL formaldehyde dehydrogenase using the FRD yielding a total reaction volume of 4 uL. Initial fluorescence (Read1) is detected using the PerkinElmer ViewLux plate reader equipped with 340 nm excitation and 450 nm emission filters. The final fluorescence (Read2) signal is obtained after 30 min of room temperature incubation. Delta RFU is calculated (Read2 - Read1) and is used to generated dose response curves.
Further: nearly all actives have a fitted effect of over 70% in size.
Potency means the concentration at half of the fitted maximal effect.
Wherever activity change, negative = inhibition is given: 0% is about no effect.

Sequence of Lysine-specific demethylase 5B (Homo sapiens) (Q9UGL1 whole entry, looked up): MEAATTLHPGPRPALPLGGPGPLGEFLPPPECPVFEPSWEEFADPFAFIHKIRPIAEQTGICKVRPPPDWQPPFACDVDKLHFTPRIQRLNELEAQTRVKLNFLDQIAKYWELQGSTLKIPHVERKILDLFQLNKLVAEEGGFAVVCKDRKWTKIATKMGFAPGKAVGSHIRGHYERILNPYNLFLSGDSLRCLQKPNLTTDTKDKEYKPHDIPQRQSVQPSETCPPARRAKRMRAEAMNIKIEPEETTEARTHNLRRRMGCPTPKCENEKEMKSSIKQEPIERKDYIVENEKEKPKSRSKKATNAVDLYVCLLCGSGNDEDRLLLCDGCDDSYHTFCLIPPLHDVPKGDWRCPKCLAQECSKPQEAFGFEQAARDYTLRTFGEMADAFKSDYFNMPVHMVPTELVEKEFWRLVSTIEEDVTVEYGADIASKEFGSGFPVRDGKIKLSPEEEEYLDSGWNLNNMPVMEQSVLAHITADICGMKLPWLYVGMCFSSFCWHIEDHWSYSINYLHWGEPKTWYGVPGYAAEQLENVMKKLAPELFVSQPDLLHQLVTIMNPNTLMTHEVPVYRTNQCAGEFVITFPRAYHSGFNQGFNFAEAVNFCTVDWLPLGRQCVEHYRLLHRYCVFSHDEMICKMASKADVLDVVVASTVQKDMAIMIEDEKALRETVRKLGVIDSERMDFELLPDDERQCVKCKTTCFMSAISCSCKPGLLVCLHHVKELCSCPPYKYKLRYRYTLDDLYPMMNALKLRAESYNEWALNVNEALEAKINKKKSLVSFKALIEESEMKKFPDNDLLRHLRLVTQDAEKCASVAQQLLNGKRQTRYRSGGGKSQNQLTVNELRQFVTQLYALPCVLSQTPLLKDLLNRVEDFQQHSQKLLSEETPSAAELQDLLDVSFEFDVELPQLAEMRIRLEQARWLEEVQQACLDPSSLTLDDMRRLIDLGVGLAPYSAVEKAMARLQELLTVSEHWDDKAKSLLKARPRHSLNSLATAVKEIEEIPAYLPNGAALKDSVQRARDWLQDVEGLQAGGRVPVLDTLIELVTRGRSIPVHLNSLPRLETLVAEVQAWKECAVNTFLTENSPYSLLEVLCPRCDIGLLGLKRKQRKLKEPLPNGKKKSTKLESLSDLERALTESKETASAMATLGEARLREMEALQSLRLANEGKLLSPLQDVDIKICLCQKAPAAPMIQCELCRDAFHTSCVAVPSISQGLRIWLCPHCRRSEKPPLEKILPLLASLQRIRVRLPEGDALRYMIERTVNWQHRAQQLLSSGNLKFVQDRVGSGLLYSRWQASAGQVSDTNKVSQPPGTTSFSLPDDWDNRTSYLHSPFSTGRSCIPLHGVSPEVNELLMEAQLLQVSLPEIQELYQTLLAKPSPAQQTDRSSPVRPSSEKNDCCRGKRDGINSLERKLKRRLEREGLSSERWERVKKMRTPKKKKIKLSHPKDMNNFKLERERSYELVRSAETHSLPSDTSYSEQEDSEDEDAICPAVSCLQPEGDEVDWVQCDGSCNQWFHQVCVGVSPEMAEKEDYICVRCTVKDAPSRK

Row | Structure (SMILES) | activity change, negative = inhibition | Potency
1 | O=C(c1ccc2cc[nH]c2n1)N1CCOCC1 |  | 126 µM (active)
2 | CN1C[C@]2(C=C3CCCCC3n3c(=O)n(-c4ccccc4)c(=O)n32)N=C1NC(=O)c1ccccc1 (stereo partly specified) | 14% | 
3 | COc1ccc(CNC(=O)C2CCCC2)cc1 | 7.63% | 
4 | COc1cccc(-c2nc(N3CCOCC3)cc3c2CN(CC2CC2)C3=O)c1 |  | 39.8 µM (active)
5 | COc1cccc(-c2cc(C3CCN(C(=O)Nc4ccccc4Cl)CC3)[nH]n2)c1 | -21.3% | 
6 | CC(C)(C)C(=O)NCCCC(=O)NCc1cccnc1 | -10.7% | 
7 | CCN1CCC(N(C(=O)c2cc3ccccc3n2C)C2CC2)CC1 | 0.923% | 
8 | COc1cccc(CN2CCN(Cc3ncccc3C)CC2)c1O | -54.2% | 
9 | COCCN1C(=O)C(O)=C(C(=O)c2ccc(C)o2)C1c1ccc(O)c(OC)c1 (stereo unspecified) | -14.1% | 
10 | COc1cccc(-c2nc3ccc(-c4ccc5c(c4)OCO5)cc3o2)c1OC | -2830% | 
11 | O=C(Cn1nc2c(cc1=O)CCCC2)Nc1cc(C(F)(F)F)ccc1Cl | -2.73% | 
12 | COCC(=O)Nc1ccc2c(c1)CN(Cc1ccccc1F)C(=O)C(C)O2 (stereo unspecified) | -4.01% | 
13 | Cc1cnc(CCNC(=O)Nc2ccccc2F)n1C1CCC1 | -9.92% | 
14 | C=CCOc1cccc(NC(=O)c2ccccc2Cl)c1 | 17.9% | 
15 | CC(NC(=O)c1ccc(F)cc1)C12CC3CC(CC(C3)C1)C2 (stereo unspecified) | 14.3% | 
16 | Cn1c(=O)c2c(nc(SCC(=O)Nc3ccccc3)n2Cc2ccccc2Cl)n(C)c1=O | 12.9% | 
17 | CC(Sc1ncnc2nc[nH]c12)C(=O)NCc1ccc(Cl)c(Cl)c1 (stereo unspecified) | 11.4% | 
18 | COc1ccc(NC(=O)CSCc2ccc(F)cc2Cl)cc1 | 2.87% | 
19 | O=C(CN1CCN(C(=O)c2ccc3ccccc3n2)CC1)NC1CC1 | -9.84% | 
20 | CCC(C(=O)Nc1cccc(-c2nc3cccnc3s2)c1C)c1ccccc1 (stereo unspecified) | -12.9% | 
21 | COc1ncccc1Nc1ncc(-c2ccccc2)c2c1OCC2 | -642% [at 86.2 µM] | 
22 | O=c1cc(N2CCOCC2)oc2c(Nc3cccc(Cl)c3)nccc12 | -13.9% [at 86.2 µM] | 
23 | CCCNC(=S)NNC(=O)CCC | 43.4% | 
24 | C[S+](=O)([O-])c1cccc(-c2ncc3c(n2)OCCN(Cc2ccc(F)cc2F)C3=O)c1 | 14% | 
25 | O=c1cc(-c2cccnc2)oc2c(-c3cccc(CO)c3)nccc12 |  | 35.5 µM (active)
26 | Nc1nc2ccc([N+](=O)[O-])cc2[n+]([O-])n1 | -18% | 

Row | Structure (SMILES) | activity change, negative = inhibition | Potency
27 | O=C(CSc1ncccn1)c1ccc(F)cc1 | -6.11% | 
28 | Cc1ccc(F)cc1NC(=O)CCc1c[nH]c2ccccc12 | 17.4% | 
29 | COc1ccc(NC(=O)CCCC2CCCCC2)c(OC)c1 | -4.56% | 
30 | COc1ccccc1-c1ccc(C(=O)O)cc1 |  | 112 µM (active)
31 | Cc1cc(C)c(-c2nc3ncccc3[nH]2)[nH]1 |  | 35.5 µM (active)
32 | CC(C)(C)C(=O)N1CC[C@@H](CC(=O)O)[C@@H](CCN2CCN(c3cccc(C(F)(F)F)c3)CC2)C1 | 19% | 
33 | O=C(NC12CC3CC(CC(C3)C1)C2)c1cccc2ncccc12 | 8.17% | 
34 | COc1cccc(N(CC(=O)NC2CCCC2)C(=O)Cn2nnc(-c3ccc(C)o3)n2)c1 | 8.14% | 
35 | COc1cccc(C(=O)N2CCC(C(NC(=O)c3ccccc3C)C(=O)NCC(C)C)CC2)c1 (stereo unspecified) | 4.74% | 
36 | CC(=O)Nc1cc(C(=O)NCc2ccc(F)cc2)ccc1Sc1ccc(F)cc1 | -10.4% | 
37 | CCS(=O)(=O)N1CC(=O)N(Cc2ccccc2Cl)C(C)(C(=O)NCc2ccccc2OC)C1 (stereo unspecified) | 19.1% | 
38 | CCC(C(=O)Nc1ccc2c(c1)CN(Cc1cc(F)cc(F)c1)C(=O)CO2)c1ccccc1 (stereo unspecified) | -6.69% | 
39 | CNC(=O)[C@@H](Cc1ccccc1)N1CCC[C@H]1C(=O)N1CCC1 |  | 28.2 µM (active)
40 | O=C1CCC/C(=N/NC(=O)c2cc(-c3ccncc3)nc3ccccc23)C1 | -14.2% | 
41 | COc1ccc(NC(=O)c2cc3c(N(C)Cc4ccccc4)nc(C)cn3n2)cc1F |  | 17.8 µM (active)
42 | CCNC(=O)[C@@H]1CCCN1[C@@H](C(=O)NC)c1ccccc1OC | -6.62% [at 86.2 µM] | 
43 | Cc1ccsc1C(=O)N1CCCC2(C1)Nc1cccnc1NC2=NC1CCCC1 (stereo unspecified) |  | 25.1 µM (active)
44 | O=C(NCc1ccnc2[nH]ccc12)c1ccc(F)cc1 |  | 35.5 µM (active)
45 | Cc1ccc(C(C)C)c(OCCSc2nc3ccccc3n2CC(=O)O)c1 | -10.6% | 
46 | O=C(c1ccc(-c2ccc(N3CCCCC3)nc2)cc1)N1CCOCC1 |  | 28.2 µM (active)
47 | CCOc1cccc2cc(-c3cc(=O)oc4cc(OC(=O)N5CCOCC5)ccc34)c(=O)oc12 | -7.16% | 
48 | CCOc1ccc(CC(=O)N2C[C@@H](N)C[C@H]2C(=O)NC(C)C)cc1 | -25.5% | 
49 | O=C(Nc1ccccc1)c1nc2c(o1)CCN(Cc1cccc(Cl)c1)CC2 |  | 28.2 µM (active)
50 | COc1ccccc1C(=O)OCC(=O)NCCNC(=O)COC(=O)c1ccccc1OC | 0% | 
51 | CCN(CC)c1nc2ccccc2nc1C(=O)Nc1ccc(C)c(C)c1 | 4.42% | 

Source: PubChem BioAssay AID1347165 (National Center for Advancing Translational Sciences (NCATS), 2019)
